{
  "source": "PubChem BioAssay (NCATS)",
  "note": "Results filed as inconclusive are left out. Entries that show only a call come without a potency. The source made the active and inactive calls. Calls come from the whole dose curve; as a rule, active = well fitted inhibition curve with a large enough effect; inconclusive = small, poorly fitted or top-dose-only effect; inactive = flat fitted curve, though single readings scatter.",
  "data": [
    {"target": "Calcium and integrin-binding protein 1 (Homo sapiens) (UniProt Q99828)", "sequence (Q99828 whole entry, looked up)": "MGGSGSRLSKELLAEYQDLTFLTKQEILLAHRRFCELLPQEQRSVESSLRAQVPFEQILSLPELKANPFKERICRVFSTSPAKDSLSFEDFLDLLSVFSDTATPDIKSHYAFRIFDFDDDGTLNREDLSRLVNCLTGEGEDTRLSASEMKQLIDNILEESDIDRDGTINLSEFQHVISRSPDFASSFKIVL", "test": "Primary qHTS for Identification of Calcium Integrin Binding Protein 1 (CIB1) Competitor (AID 1508620); note: top concentration of the series differs between compounds", "conditions": "CIB1-GST / FITC-alphaIIb peptide fluorescence polarization; series mostly up to 114 µM", "procedure,_shortened": "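Fluorescence polarization competition: GST-tagged CIB1 (1 uM final) preincubated with compound 15 min at room temperature, then FITC-labelled alphaIIb peptide (100 nM final) added. After 15 min at room temperature, polarization read at Ex 480/Em 540.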", "values": [
      {"smiles": "O=C(O)c1ccc2c(c1)C(=O)N([C@H](Cc1c[nH]c3ccccc13)C(=O)O)C2=O", "Potency": "inactive"},
      {"smiles": "CS(=O)(=O)c1ccc(-c2csc(N3CCC(C(N)=O)CC3)n2)cc1", "Potency": "inactive"},
      {"smiles": "O=C(OCC#CCNc1nnc(-c2cccc3ccccc23)o1)c1cccs1", "Potency": "inactive"},
      {"smiles": "O=C(NCc1ccc(F)cc1)n1c(-c2ccccc2)c(P(=S)(c2ccccc2)c2ccccc2)c2ccccc21", "Potency": "inactive"},
      {"smiles": "O=S(=O)(Nc1cc(O)cc2cccnc12)c1ccc(Br)s1", "Potency": "inactive"},
      {"smiles": "O=C1CCc2cc(S(=O)(=O)Nc3ccccc3Cl)ccc2N1", "Potency": "inactive"},
      {"smiles": "Cc1sc(NC(=O)Cc2ccc3c(c2)OCO3)nc1-c1ccc2c(c1)CCN2", "Potency": "inactive"},
      {"smiles": "CCOc1ccc(CCNC(=O)C2(c3ccccc3)CC2)cc1OCC", "Potency": "inactive"},
      {"smiles": "O=S(=O)(c1ccsc1)N1CCN(c2nc(-c3cccs3)nc3ccccc23)CC1", "Potency": "inactive"},
      {"smiles": "CCc1ccc2oc(=O)cc(CN3CCN(c4ccccc4F)CC3)c2c1", "Potency": "inactive"},
      {"smiles": "Cc1ccc(CN(C)c2ncnc3ccc(-c4ccc(C(=O)O)o4)cc23)o1", "Potency": "inactive"},
      {"smiles": "O=C(Nc1ccc2c(c1)OCCO2)c1ccc(-c2nc3ccccc3[nH]2)cc1", "Potency": "inactive"},
      {"smiles": "Cc1cncc(NC(=S)N2CCN(c3cccc(C(F)(F)F)c3)CC2)c1", "Potency": "inactive"},
      {"smiles": "O=C1Nc2ccccc2/C1=C\\c1ccc(O)c(Cl)c1", "Potency": "inactive"},
      {"smiles": "O=C1CCCC2=C1C(c1[nH]ncc1Cl)NC(=S)N2", "note": "(stereo not given)", "Potency": "inactive"},
      {"smiles": "Cc1ccc(-c2ccc(=O)n(CC(=O)NCCCc3ccccn3)n2)cc1", "Potency": "inactive"},
      {"smiles": "Cn1c(SCC(=O)c2cc3ccccc3o2)nnc1-c1ccccc1", "Potency": "inactive"},
      {"smiles": "Cc1cc(C)n2ncc(C(=O)Nc3ccc4c(c3)OCCO4)c2n1", "Potency": "inactive"},
      {"smiles": "Cc1ccnc(NC(=S)N2CCN(c3ccccc3C(F)(F)F)CC2)c1", "Potency": "inactive"},
      {"smiles": "N#Cc1cccc(-c2ccc(NC(=O)c3cccs3)cn2)c1", "Potency": "inactive"},
      {"smiles": "CCOc1ccc(CCN(C)C(=O)c2cc3sccc3n2Cc2ccccc2)cc1OCC", "Potency": "inactive"},
      {"smiles": "c1cc2c(cc1CNc1ccc(N3CCCCC3)cc1)OCO2", "Potency": "inactive"},
      {"smiles": "O=C(O)c1ccc(S(=O)(=O)N[C@H](Cc2ccc(C(F)(F)F)cc2)C(=O)O)cc1", "Potency": "inactive"},
      {"smiles": "O=C(Cc1ccccc1)Nc1sc2c(c1C(=O)Nc1ccc(Cl)cc1)CCOC2", "Potency": "inactive"},
      {"smiles": "Cc1ccc(-c2ccnc(N3CCC(C(N)=O)CC3)n2)cc1", "Potency": "inactive"},
      {"smiles": "N#CN1CCC(NS(=O)(=O)c2cccc(F)c2)C1", "note": "(stereo not given)", "Potency": "inactive"},
      {"smiles": "Cc1ccc(C2=NN(CC(=O)N(C)C(C)c3ccco3)C(=O)C2)cc1", "note": "(stereo not given)", "Potency": "inactive"},
      {"smiles": "CCOC(=O)c1ccc(O)c2ncc(NCC3CCCN(CCc4ccccc4)C3)cc12", "note": "(stereo not given)", "Potency": "inactive"},
      {"smiles": "CNC(=O)c1cnn2c(C)cc(C)nc12", "Potency": "inactive"},
      {"smiles": "O=C1Nc2ccccc2/C1=C\\c1ccc([N+](=O)[O-])cc1", "Potency": "inactive"},
      {"smiles": "CC(C)CC(OC(=O)CNC(=O)c1ccccc1)C(=O)Nc1cc(C(F)(F)F)ccc1Cl", "note": "(stereo not given)", "Potency": "inactive"},
      {"smiles": "O=C(Nc1ncc(Cc2ccc(C(F)(F)F)cc2)s1)c1ncc(-c2ccccc2)[nH]1", "Potency": "inactive"},
      {"smiles": "CN(C)c1ccccc1-c1csc(N2CCC(C(N)=O)CC2)n1", "Potency": "inactive"},
      {"smiles": "Cc1cccc(-c2ccc3ncnc(NCc4cc(C)cs4)c3c2)c1", "Potency": "inactive"},
      {"smiles": "COc1cc(OC)cc(N2CCN(C(=S)Nc3cc(C)cc(C)n3)CC2)c1", "Potency": "inactive"},
      {"smiles": "Cc1cc(C)n2ncc(C(=O)Nc3ccc(S(C)(=O)=O)cc3)c2n1", "Potency": "inactive"},
      {"smiles": "O=C1Nc2ccccc2/C1=C\\c1cc(Br)c(O)c(Br)c1", "Potency": "inactive"},
      {"smiles": "C/C(=C\\c1cccc(C(F)(F)F)c1)C1Nc2cccc3cccc(c23)N1", "Potency": "inactive"},
      {"smiles": "Cc1ccc(OCCn2c(CCNC(=O)/C=C/c3ccccc3Cl)nc3ccccc32)cc1", "Potency": "inactive"},
      {"smiles": "O=C(O)CN1C(=O)N/C(=C\\c2cccn2-c2ccc(P(=O)(O)O)cc2)C1=O", "Potency": "inactive"}
    ]}
  ]
}
